Reference: paper PMC5540273 (PLoS ONE, 2017)

How the values were obtained:
Details in all cases: concentration: 1 μM, replicates: in singlicate; n = 1
ACVR1 = tested on: ACVR1
ACVR2A = tested on: ACVR2A
ACVR2B = tested on: ACVR2B
ACVRL1 = tested on: ACVRL1
ADCK3 = tested on: T1, ADCK3
T1 construct: gene CABC1

ADCK4 = tested on: ADCK4
AKT1 = tested on: AKT1
AKT2 = tested on: AKT2
AKT3 = tested on: AKT3
ALK = tested on: ALK
AMPK-alpha1 = tested on: T2, AMPK-alpha1
T2 construct: gene PRKAA1

AMPK-alpha2 = tested on: T3, AMPK-alpha2
T3 construct: gene PRKAA2

ANKK1 = tested on: ANKK1
ARK5 = tested on: T4, ARK5
T4 construct: gene NUAK1

ASK1 = tested on: T5, ASK1
T5 construct: gene MAP3K5

ASK2 = tested on: T6, ASK2
T6 construct: gene MAP3K6

AURKA = tested on: AURKA
AURKB = tested on: AURKB
AURKC = tested on: AURKC
AXL = tested on: AXL
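Note: KINOMEscan kinase panel screen.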

SMILES	%Inh (ACVR1)	%Inh (ACVR2A)	%Inh (ACVR2B)	%Inh (ACVRL1)	%Inh (ADCK3)	%Inh (ADCK4)	%Inh (AKT1)	%Inh (AKT2)	%Inh (AKT3)	%Inh (ALK)	%Inh (AMPK-alpha1)	%Inh (AMPK-alpha2)	%Inh (ANKK1)	%Inh (ARK5)	%Inh (ASK1)	%Inh (ASK2)	%Inh (AURKA)	%Inh (AURKB)	%Inh (AURKC)	%Inh (AXL)
O=C(Nc1n[nH]c2nc(-c3cccs3)c(Br)cc12)C1CCCC1 [SB-743341]	0%	0%	7%	9%	7%	0%	0%	40%	0%	1%	29%	40%	35%	0%	0%	12%	17%	27%	10%	0%
CNc1nc(-c2ccc3c(N)n[nH]c3c2)cc(N2C[C@@H](C(=O)NC3CCCCC3)OC[C@H]2C)n1 [GSK2375584]	18%	0%	35%	0%	24%	18%	0%	22%	0%	0%	6%	0%	8%	23%	12%	0%	9%	16%	12%	0%
Cc1ccc(NC(=O)Nc2ccc(Cl)cc2)cc1-c1ccc(C(=O)Nc2ccncc2)cc1 [GSK1398472]	15%	0%	0%	0%	22%	23%	0%	0%	0%	46%	3%	3%	12%	1%	11%	0%	0%	28%	10%	11%
COC(=O)C(NC(=O)NC1CCN(c2ccnc(Nc3ccc(F)cc3)n2)C1)c1ccccc1 (stereo not shown) [GSK1379712]	4%	0%	11%	0%	0%	22%	0%	0%	0%	19%	0%	12%	10%	8%	20%	2%	5%	0%	32%	0%
CS(=O)(=O)CCNCc1nc(-c2ccc3ncnc(Nc4ccc(OCc5ccccc5)c(Cl)c4)c3c2)cs1.Cl [GW582764]	0%	17%	0%	0%	9%	45%	0%	31%	0%	35%	0%	0%	0%	0%	0%	0%	0%	23%	0%	0%
Cc1cccc2c(-c3ccncn3)c(-c3ccc(F)cc3)nn12 [GW515532]	0%	19%	37%	21%	40%	40%	0%	8%	0%	23%	3%	16%	0%	0%	0%	0%	0%	0%	18%	10%
NS(=O)(=O)c1cccc(N/C=C2\C(=O)Nc3ccc(S(=O)(=O)Cc4c(Cl)cccc4Cl)cc32)c1 [GSK398099]	0%	0%	0%	0%	1%	18%	0%	25%	0%	8%	0%	0%	0%	0%	3%	0%	26%	30%	0%	0%
COc1ccc(Nc2nccc(-c3ccc(NC(=O)c4cc5cc(F)ccc5[nH]4)cc3)n2)cc1 [GSK1229496]	0%	0%	0%	0%	5%	29%	0%	0%	0%	17%	0%	0%	0%	0%	2%	0%	0%	5%	0%	0%
Cc1ccccc1Cn1ccn2c(=O)cc(N3CCOCC3)nc12 [GSK2269905]	25%	0%	0%	0%	16%	17%	0%	16%	0%	28%	0%	1%	10%	5%	0%	0%	0%	30%	0%	9%
COc1ccc(CSc2nnc(-c3ccc4nccn4c3)o2)cc1C(F)(F)F	0%	7%	15%	21%	6%	6%	13%	4%	44%	29%	3%	9%	0%	9%	0%	44%	0%	22%	15%	20%
Cc1ccc(-c2nc(Nc3ccncc3)c3ccccc3n2)s1 [GSK189015]	34%	17%	11%	29%	21%	4%	55%	19%	3%	26%	0%	20%	65%	17%	1%	11%	0%	0%	24%	20%
